ChEMBL document CHEMBL1157539, “Thousands of chemical starting points for antimalarial lead identification” (Nature, 2010)

Key:
Type in all cases: functional
[1] = tested on: Plasmodium falciparum; assay: GSK_TCMDC: Inhibition of Plasmodium falciparum 3D7 in whole red blood cells, using parasite LDH activity as an index of growth. Test compounds present at 2uM
[2] = tested on: Plasmodium falciparum; assay: GSK_TCMDC: Inhibition of Plasmodium falciparum Dd2 in whole red blood cells, using parasite LDH activity as an index of growth. Test compounds present at 2uM
[3] = tested on: HepG2; assay: GSK_TCMDC: Percent inhibition of human HepG2 cell line. Test compounds present at 10uM.

SMILES	Inhibition [1]	Inhibition [2]	Inhibition [3]
CN(C)c1ccc(-c2nc3cc(N)ccc3[nH]2)cc1	100%	97%	1%
COc1ccc2c(c1)c(C1CCN(CCCCNC(=O)c3ccc(-c4ccc(C(F)(F)F)cc4)cc3)CC1)cn2C(C)C	99%	21%	26%
O=C(C=Cc1ccc(-c2ccccc2)cc1)N1CCC(CCN2CCC(c3c[nH]c4ccccc34)CC2)CC1	87%	16%	44%
COc1cc2nc(N3CCC(CNC(=O)/C=C/c4cccc(C)c4)CC3)nc(N)c2cc1OC	100%	68%	16%
Cc1cc(CNCCCCCCNCc2ccc(Cl)cc2)ccc1O	96%	0%	23%
Cc1ccc(Nc2nc(N/N=C/c3cccc([N+](=O)[O-])c3)nc(Nc3ccccc3)n2)c(C)c1	91%	97%	9%
COc1cc(C)nc2ccc(NC(=O)c3cc([N+](=O)[O-])cc([N+](=O)[O-])c3)cc12.Cl	100%	94%	0%
Cc1cc(Nc2cccc(C#N)c2)nc(Nc2ccccc2C)n1	95%	46%	10%
COC(=O)Nc1ccc(-c2ccc(C(=O)NC3CCN(C[C@H](O)c4ccnc5ccc(OC)cc45)CC3)cc2)c(C)c1	100%	97%	32%
c1nc2nc3c(c(Nc4ccc5c(c4)CCC5)n2n1)CCC3	87%	70%	0%
O=C(/C=C/c1ccc(Cl)c(Cl)c1)NCCCCCN1CCCN(C(=S)Nc2ccc(Cl)c(Cl)c2)CC1	96%	0%	16%
Fc1ccc2[nH]c(-c3cccc(-c4ccc(CN5CCN(c6cnccn6)CC5)cc4)c3)nc2c1.O=C(O)C(F)(F)F	96%	31%	19%
CCc1cn(CCS(C)(=O)=O)c2ccc(C(=O)N[C@@H](Cc3ccccc3)[C@H](O)CNC(C)(C)CCCC(C)C)cc12.O=CO	87%	96%	16%
O=C(NC(Nc1ccc([N+](=O)[O-])cc1)C(Cl)(Cl)Cl)c1cccc(Cl)c1 (stereo not drawn)	92%	17%	0%
O=C(/C=C/c1ccc(Cl)c(Cl)c1)NCCCCCN1CCC(NC(=O)Nc2cccc(F)c2)CC1	100%	6%	30%
COc1ccc(NC(=O)[C@H](CC(C)C)Nc2ccnc(Nc3ccccc3)n2)cc1.O=C(O)C(F)(F)F	92%	32%	0%
Cc1cc(CN2C(=O)C(c3ccccc3)(c3ccccc3)N=C2N)c(C(F)(F)F)o1	97%	84%	11%
O=C(NC1CCCCCC1)[C@@H]1CCCN1C(=O)c1ccc(O)c(-c2ccc(Cl)c(Cl)c2)c1	99%	98%	0%
CN1CCN(CCCN(Cc2csc(-c3ccc(CNCc4ccccc4)cc3)n2)C(=O)Nc2cc(Cl)cc(Cl)c2)CC1.O=C(O)C(F)(F)F	100%	45%	34%
N#Cc1ccc(-c2ccc(C(=O)NCC3CCN(CCN4CCC(c5ccc6c(c5OCC(N)=O)CCCC6)CC4)CC3)cc2)cc1	99%	99%	56%
O=C(Cc1ccccc1)NC(CCN1CCC(N(C2CC2)S(=O)(=O)c2cccc(C(F)(F)F)c2)CC1)c1ccc(Cl)c(Cl)c1 (stereo not drawn)	85%	27%	19%

SMILES	Inhibition [1]	Inhibition [2]	Inhibition [3]
COc1ccc2nc(C)cc(NCc3cccc4ccccc34)c2c1.Cl	100%	72%	28%
Clc1ccc(-c2cnc3ccc(NCCc4cccnc4)nn23)cc1	97%	32%	34%
N#Cc1ccc(C=NNc2nc3ccccc3[nH]2)cc1	100%	71%	0%
Cc1ccc2[nH]c(C3CCCNC3)c(-c3ccncc3)c2c1 (stereo not drawn)	100%	22%	10%
Cc1cc(N2CCCN(C)CC2)nc(Nc2ccc(Br)cc2)n1	94%	14%	8%
CCC(=O)c1ccc(-c2ccc(=O)n(CC(=O)N(CCN(CC)CC)Cc3ccc(-c4ccc(C(F)(F)F)cc4)cc3)n2)cc1	98%	67%	91%
Cc1cc(N[C@@H](CC(C)C)C(=O)NCCOc2ccccc2)nc(Nc2ccccc2)n1.O=C(O)C(F)(F)F	93%	9%	9%
COc1cc(-c2nc3c4ccccc4c4ccccc4c3[nH]2)cc(OC)c1OC	90%	10%	4%
FC(F)(F)c1cccc(Nc2nc(-n3ccnc3)nc(-n3ccnc3)n2)c1	97%	9%	5%
c1cc2[nH]c(CCc3nc4cc(C5=NC6CCCCC6N5)ccc4[nH]3)nc2cc1C1=NC2CCCCC2N1 (stereo not drawn)	93%	96%	3%
O=C(/C=C/c1ccc(Cl)c(Cl)c1)NCCCCCCN1CCCN(C(=O)Nc2cccc(Cl)c2)CC1	94%	2%	26%
COC(=O)CCCCOc1cc(Cc2cnc(N)nc2N)cc(OC)c1OC	97%	0%	0%
CO/C(=C\C=C\c1cc2cc(Cl)c(Cl)cc2[nH]1)C(=O)NCCCN1CCN(c2cccc(CCCO)c2)CC1	90%	36%	66%
Cc1ccccc1C(=O)NC(NC(=S)Nc1ccc([N+](=O)[O-])cc1)C(Cl)(Cl)Cl (stereo not drawn)	100%	39%	0%
O=C(Nc1cccc(-c2cccc(-c3nc4ccccc4[nH]3)c2)c1)Nc1ccc2c(c1)OCO2	100%	57%	25%
O=C(NCCCCN1CC=C(c2ccc3c(c2OCc2ccccc2)CCCC3)CC1)c1ccc(-c2ccc(C(F)(F)F)cc2)cc1	97%	82%	19%
O=C(O)C[C@H](NC(=O)[C@@H]1CCCN1C(=O)c1cccc(-c2ccc(Cl)c(Cl)c2)c1)C(=O)O	84%	0%	0%
CC(C)COc1ccc(Cl)cc1Cc1ccc(-c2nc3cc(CCN4CCCC4)ccc3[nH]2)o1.Cl	100%	94%	34%
COc1ccc(CCN(C)CCOc2ccc(NC(=O)c3cccc4cc5ccccc5nc34)cc2)cc1OC	100%	99%	37%
CCn1c(SCC(=O)Nc2cc(C(F)(F)F)ccc2Cl)nc2ccccc2c1=O	93%	95%	8%
Cc1ccc(N2CCc3c(-c4cc5cccnc5nc4C)cc(C)nc32)c(Cl)c1.O=C(O)C(F)(F)F	96%	90%	0%

SMILES	Inhibition [1]	Inhibition [2]	Inhibition [3]
CC(O)C1CCCCN1C(=O)c1cccc(-c2cccc(-c3nc4cc(F)ccc4[nH]3)c2)c1 (stereo not drawn)	100%	99%	42%
Cl.c1ccc2c(NCCCCCCCCNc3ccnc4ccccc34)ccnc2c1	100%	35%	57%
CC(C)c1ccc(NC(=O)c2ccc(CN3CCCN(Cc4cccc(O)c4)CC3)cc2)cc1.O=C(O)C(F)(F)F	100%	58%	51%
O=C(O)C(F)(F)F.Oc1ccc(CCNc2nc(NCc3ccccc3-c3ccc(F)cc3)nc(N3CCNCC3)n2)cc1	92%	24%	15%
O=C(Cc1ccccc1)NC(c1ccc(Cl)cc1)c1ccc2cccnc2c1O (stereo not drawn)	93%	64%	50%
COc1ccc2[nH]ccc(=NN=Cc3ccc(F)cc3)c2c1	98%	54%	2%
O=C(O)C(F)(F)F.Oc1ccc(CCNc2nc(NCc3ccccc3-c3ccccc3)nc(N3CCCNCC3)n2)cc1	95%	20%	26%
COc1ccc(Nc2nc(C)cc(NCc3ccc(-c4c(C)noc4C)cc3)n2)cc1	99%	50%	48%
O=C(Nc1ccccc1)N(Cc1ccc(-c2ccc(CNCc3ccc4c(c3)OCO4)cc2)cc1)C1CCN(Cc2ccccc2)CC1.O=C(O)C(F)(F)F	98%	41%	21%
COC(=O)c1cc(C(O)CNC(C)CCCc2ccccc2)ccc1O.Cl (stereo not drawn)	99%	97%	17%
CCOC(=O)c1nc(-c2ccccc2)[nH]c1NC(=S)NC1CCCCC1	96%	1%	6%
N#Cc1cccc(CN2CCCN(c3ccc(NC(=O)c4cccs4)cc3)CC2)c1.O=C(O)C(F)(F)F	96%	95%	0%
c1ccc(C(c2ccccc2)N2CCN(C(c3cccnc3)c3nnnn3C3CCCC3)CC2)cc1 (stereo not drawn)	83%	59%	4%
N#CCCN1CCN(Cc2cccc(-c3ccc(-c4nc5cc(F)ccc5[nH]4)cc3)c2)CC1.O=C(O)C(F)(F)F	100%	35%	18%
COc1cccc(CN2CCCC(CCC(=O)Nc3ccc(C(F)(F)F)cc3)C2)c1O (stereo not drawn)	98%	97%	15%
O=C(Nc1cc(Cl)ccc1O)c1cc(-c2ccccc2O)no1	95%	79%	0%
Cl.N=C(N)Nc1cccc(NC(=O)Nc2cccc(NC(=N)N)c2)c1	87%	71%	0%
CS(=O)(=O)O.FC(F)(F)COc1ccc(CCNCCCCNCCc2ccc(OCC(F)(F)F)c3ccccc23)c2ccccc12	99%	70%	100%
CCN(CC)CCN(Cc1ccc(-c2ccc(Cl)cc2)cc1)C(=O)Cn1cc(CN(C)C)c(=O)nc1SCc1ccc(F)cc1	99%	99%	49%
